About 79,000 compounds went through this panel and 15% of them were active in at least one assay; those are over-represented in the sample as a whole. Calls of active or inactive are those of the source. Rule as the data show it: active = growth inhibition above about 70%; inactive = the rest.
Legend:
[1] = NCI Yeast Anticancer Drug Screen. Data for the rad52 strain (AID 147);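 also: 0% = growth of vehicle-treated control cultures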; conditions: S. cerevisiae rad52 mutant growth inhibition, hits give high values
Outline: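 Read-out: growth inhibition versus vehicle-treated controls. Cells were a DNA repair-deficient yeast strain treated with compounds.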

[2] = NCI Yeast Anticancer Drug Screen. Data for the wt1 strain (AID 149);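 also: 0% = growth of vehicle-treated wt1 cultures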; conditions: S. cerevisiae wt1 strain (SPY 50644) growth inhibition, hits give high values
Outline: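 Yeast wt1 strain exposed to compounds; growth inhibition measured relative to vehicle-treated controls.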

[3] = NCI Yeast Anticancer Drug Screen. Data for the rad50EPP+ strain (AID 151);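 also: 0% = growth of vehicle-treated control cultures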; conditions: S. cerevisiae rad50 mutant strain, hits give high values
Outline: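 Growth inhibition read against vehicle controls in rad50EPP+ yeast, a strain altered in DNA damage repair, after compound exposure.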

[4] = NCI Yeast Anticancer Drug Screen. Data for the mgt1 strain (AID 153); conditions: S. cerevisiae mgt1 mutant growth inhibition, hits give high values
Outline: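 mgt1 yeast grown with test compound; read-out is growth inhibition versus vehicle-treated cultures.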

[5] = NCI Yeast Anticancer Drug Screen. Data for the rad50 strain (AID 155);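 also: 0% = growth of vehicle-only cultures of the same strain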; conditions: S. cerevisiae rad50 strain growth inhibition, hits give high values
Outline: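 Yeast carrying a defined DNA repair defect were exposed to test compounds, and growth was compared with vehicle-treated controls to give percent inhibition.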

[6] = NCI Yeast Anticancer Drug Screen. Data for the mec2-1 strain (AID 157); conditions: S. cerevisiae mec2-1 strain, hits give high values
Outline: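 Yeast mec2-1 mutant treated with compound. Readout: growth inhibition vs vehicle controls.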

[7] = NCI Yeast Anticancer Drug Screen. Data for the rad14 strain (AID 159);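 also: 0% = growth of vehicle-treated control cultures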; conditions: S. cerevisiae rad14 strain growth inhibition, hits give high values
Outline: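 Yeast cells carrying a defined DNA-repair defect were exposed to compounds, and growth inhibition was calculated relative to vehicle-treated control cultures.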

[8] = NCI Yeast Anticancer Drug Screen. Data for the sgs1 mgt1 strain (AID 161);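 also: 0% = growth of cultures given vehicle only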; conditions: S. cerevisiae sgs1 mgt1 strain, hits give high values
Outline: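 Mutant yeast exposed to compound; growth scored against vehicle-only wells.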

[9] = NCI Yeast Anticancer Drug Screen. Data for the CLN2oe strain (AID 163);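 also: 0% = growth of vehicle-only control cultures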; conditions: S. cerevisiae CLN2oe strain, hits give high values
Outline: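 Read-out: yeast growth inhibition, expressed relative to vehicle-only controls. The strain bears an engineered cell-cycle alteration.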

[10] = NCI Yeast Anticancer Drug Screen. Data for the cln2 rad14 strain (AID 165);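 also: 0% = growth equal to vehicle treated cultures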; conditions: S. cerevisiae cln2 rad14 strain, hits give high values
Outline: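 cln2 rad14 yeast strain; compound exposure; growth inhibition read vs vehicle controls.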

[11] = NCI Yeast Anticancer Drug Screen. Data for the bub3 strain (AID 167); conditions: S. cerevisiae bub3 mutant strain, hits give high values
Outline: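 Compounds were applied to a genetically altered yeast strain carrying a cell-cycle control defect. Growth inhibition was scored against vehicle-treated controls.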

[12] = NCI Yeast Anticancer Drug Screen. Data for the wt2 strain (AID 169);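 also: 0% = growth of vehicle-treated yeast cultures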; conditions: S. cerevisiae wt2 strain growth inhibition, hits give high values
Outline: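 Read-out: growth inhibition versus vehicle-treated control cultures after compound exposure of the yeast strain.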

[13] = NCI Yeast Anticancer Drug Screen. Data for the mlh1 strain (AID 171);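 also: 0% = growth of vehicle-treated control cultures of the same strain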; conditions: S. cerevisiae mlh1 strain growth inhibition, hits give high values
Outline: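 Read-out: growth inhibition versus vehicle controls. Strain: engineered yeast with a defined DNA repair or cell cycle defect, compound-treated.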

[14] = NCI Yeast Anticancer Drug Screen. Data for the sgs1 strain (AID 173);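 also: 0% = growth of vehicle-only control cultures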; conditions: S. cerevisiae sgs1 mutant, hits give high values
Outline: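 Read-out: yeast growth inhibition relative to vehicle controls, following compound exposure of a strain with a defined DNA repair/cell cycle alteration.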

[15] = NCI Yeast Anticancer Drug Screen. Data for the mlh1 rad18 strain (AID 175); conditions: S. cerevisiae mlh1 rad18 strain growth inhibition, hits give high values
Outline: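 Yeast w/ defined DNA-repair lesions; compound exposure; growth vs vehicle controls → % inhibition.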

[16] = NCI Yeast Anticancer Drug Screen. Data for the rad18 strain (AID 177); conditions: S. cerevisiae rad18 mutant growth inhibition, hits give high values
Outline: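 Readout: growth inhibition vs vehicle controls. Cells: genetically altered yeast strain, DNA repair defect.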

[17] = at 5.0 µM (retest, dose inferred, filed as 0.5)
[18] = at 50.0 µM (retest, dose inferred, filed as 5.0)

Measured: growth inhibition

O=[N+]([O-])c1cccc2nc3ccccc3c(NCCC[N+]3([O-])CCCCC3)c12
active: [1]; at 11.0 µM 80% | [1]; at 33.0 µM 90% | [1]; at 100.0 µM 94% | [3]; at 11.0 µM 77% | [3]; at 33.0 µM 93% | [3]; at 100.0 µM 96% | [5]; at 33.0 µM 82% | [5]; [18] 93% | [5]; at 50.0 µM 81.3% | [5]; at 100.0 µM 91% | [6]; at 33.0 µM 86% | [6]; [18] 98% | [6]; at 50.0 µM 96% | [6]; at 100.0 µM 96% | [7]; at 11.0 µM 86% | [7]; at 33.0 µM 95% | [7]; at 100.0 µM 98% | [8]; [17] 78% | [8]; [18] 96% | [8]; at 50.0 µM 93.5% | [9]; at 33.0 µM 85% | [9]; at 100.0 µM 94% | [10]; [17] 95% | [10]; [18] 98% | [10]; at 50.0 µM 97.1% | [11]; at 33.0 µM 82% | [11]; [18] 86% | [11]; at 100.0 µM 87% | [12]; at 33.0 µM 85% | [12]; at 100.0 µM 96% | [14]; at 3.7 µM 70% | [14]; at 11.0 µM 84% | [14]; at 33.0 µM 91% | [14]; at 100.0 µM 93% | [15]; [17] 84% | [15]; [18] 98% | [15]; at 50.0 µM 94.4% | [16]; at 1.2 µM 93% | [16]; at 3.7 µM 95% | [16]; at 11.0 µM 96% | [16]; at 33.0 µM 96% | [16]; at 100.0 µM 96%
inactive: [1]; at 1.2 µM 20% | [1]; at 3.7 µM 47% | [2]; at 1.2 µM 1% | [2]; at 3.7 µM 2% | [2]; at 11.0 µM 4% | [2]; at 33.0 µM 15% | [2]; at 100.0 µM 46% | [3]; at 1.2 µM 10% | [3]; at 3.7 µM 36% | [4]; at 1.2 µM 0% | [4]; at 3.7 µM 1% | [4]; at 11.0 µM 5% | [4]; at 33.0 µM 7% | [4]; at 100.0 µM 56% | [5]; at 1.2 µM 4% | [5]; at 3.7 µM 16% | [5]; [17] 67% | [5]; at 11.0 µM 47% | [6]; at 1.2 µM 1% | [6]; at 3.7 µM 8% | [6]; [17] 39% | [6]; at 11.0 µM 35% | [7]; at 1.2 µM 6% | [7]; at 3.7 µM 28% | [9]; at 1.2 µM -2% | [9]; at 3.7 µM -5% | [9]; at 11.0 µM 46% | [11]; at 1.2 µM -13% | [11]; at 3.7 µM -8% | [11]; [17] -4% | [11]; at 11.0 µM 34% | [11]; at 50.0 µM 38.7% | [12]; at 1.2 µM 0% | [12]; at 3.7 µM 6% | [12]; at 11.0 µM 25% | [13]; at 1.2 µM 0% | [13]; at 3.7 µM 2% | [13]; at 11.0 µM 8% | [13]; at 33.0 µM 28% | [13]; at 100.0 µM 66% | [14]; at 1.2 µM 40%
